Test results taken from PubChem BioAssay AID488965 (Broad Institute, 2010).
The campaign covered roughly 340,000 compounds. About 210 (0.062%) were called active. Rule as the data show it: active = inhibition above about 30% (passing the limit was not always enough); inconclusive = no clear call, values can overlap the other calls. The entries come from a sample that favours actives as a whole.

What follows are compounds tested on PvdQ acylase [Pseudomonas aeruginosa LESB58] (assay: P. aeruginosa PvdQ acylase inhibitors, primary screen, biochemical, fluorescence, plate reader and imaging, single point (AID 488965;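 also: 0% = vehicle neutral wells and 100% = reference inhibitor wells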)). Conditions: purified PvdQ acylase, at 10 µM, hits give high values.

inhibition, inactive:
COCCCNC(=O)/C(C#N)=C/c1c(N2CCCCCC2)nc2ccccn2c1=O -15.4%
Cc1ccc(NC(=O)c2nc[nH]c2C(=O)N2CCCCC2)c(C(=O)c2ccccc2)c1 6.08%
C/C=N/N(c1ccccc1)c1ccccc1 -15.2%
Cc1oc(-c2ccccc2Cl)[n+]([O-])c1C -3.53%
CC1=C(C(=O)Nc2cc(C)ccn2)C(c2cnn(C)c2)C2=C(CC(c3ccccc3)CC2=O)N1 (centres undefined) -10.4%
O=C(c1ccccc1)c1ccc2nc(N3CCCCC3)c3nncn3c2c1 -14.2%
COc1ccc(N2C(=O)CC(Sc3n[nH]c(-c4ccc(C)cc4)n3)C2=O)cc1 (centres undefined) -16%
COc1ccccc1CN1CCCC(N2CCN(c3ccc(F)cc3)CC2)C1 (centres undefined) -5.39%
Cc1cc(NC(=O)c2ccccc2C)no1 11.3%
COc1ccc(/C(N)=N/OC(=O)CCCc2ccccc2)cc1 12.9%
Cc1c(NC(=O)c2c([N+](=O)[O-])cnn2C)c(=O)n(-c2ccccc2)n1C -9.74%
COc1ccccc1N1CCN(C(=O)CCS(=O)(=O)c2ccc3c(c2)NC(=O)C(C)S3)CC1 (centres undefined) -17.3%
Cc1ccccc1-n1nc(SCC(=O)O)sc1=S -9.08%
C/C(=N\NC(=O)Cc1ccccc1[N+](=O)[O-])c1cccnc1 -8.6%
CC(C)=CCC/C(C)=C/C(=O)O -3.82%
CNC[C@H](CC1CCCCC1)NC[C@H](NCCC1CCCC1)[C@H](C)O -4.64%
O=C(N/C(=C/c1ccc(Cl)cc1)C(=O)N1CCCCC1)c1ccco1 -10.7%
Cc1cc(Nc2ccc(Br)cc2F)n2ncnc2n1 -0.336%
c1cc(-n2cnnn2)ccc1NC1=NCCC1 -15.4%
NC(=O)c1ncc(C(F)(F)F)cc1Oc1ccc(F)cc1 -11.7%
CC(C)C(=O)Nc1oc(-c2ccccc2)cc1C#N 7.27%
COC(=O)c1c(NC(=O)CN2C(=O)NC(CCc3ccccc3)C2=O)sc2c1CCCCC2 (centres undefined) 2.45%
O=C(Nn1cnc2ccccc2c1=O)c1ccc([N+](=O)[O-])cc1Cl -2.92%
CCOc1ccc(-c2noc(CCC(=O)NC3CCCC3)n2)cc1OC 3.89%
COc1ccc(S(=O)(=O)N2C[C@H]3CON(C)[C@H]3C[C@H]2c2cccc(Br)c2)cc1 4.46%
O=C(NCc1ccco1)/C(=C/c1cccc([N+](=O)[O-])c1)NC(=O)c1ccco1 5.34%
ONC(=Nc1ccccc1)c1ccccc1Cl -2.68%
CCN1CCN(c2ccc([N+](=O)[O-])cc2C(=O)c2ccc(Cl)cc2)CC1 -6.71%
CC(C)CC(COCc1ccc(Cl)cc1)N1CCN(C(=O)c2ccc(C(F)(F)F)cc2)CCC1=O (centres undefined) -5.2%
CC(C)=NN1C(=O)c2ccccc2NC1(C)C -15.2%
Cc1ccc(N2CC(C(=O)Nc3cc(Cl)ccc3-n3cncn3)CC2=O)cc1 (centres undefined) -12.4%
Cc1ccc(CNS(=O)(=O)CCNC(=O)c2ccccc2)cc1 0.203%
O=C(Nc1ccccc1C(=O)N1CCOCC1)c1ccc(CSc2ccccc2)cc1 -11.3%
CC(=O)c1nn(-c2ccc(C)cc2)cc1C(=O)c1cccc(Br)c1 -6.55%
O=C(CN1CCSCC1)N/N=C/c1ccc(F)cc1F -7.29%
CCc1cccc(NC(=O)CCCN2C(=O)C(c3ccccc3)Oc3cccnc32)c1 (centres undefined) -6.79%
CCCCN1CC(COc2ccccc2)Oc2cccc(F)c2S1(=O)=O (centres undefined) -16%
CCc1ccc(NC(=O)N2CCc3ccccc3C2)cc1 -0.823%
COc1ccc(CCN(C)C(=O)C23CC4CC(CC(Cl)(C4)C2)C3)cc1OC 0.828%
COc1ccc(Cn2cc(CN3CCS(=O)(=O)N(Cc4ccc(-c5cccc(Cl)c5)cc4)C(C)C3=O)nn2)cc1 (centres undefined) 6.04%
CCSc1nc2sc3c(c2c(=O)n1-c1ccc(C)cc1)CCN(C)C3 -19.4%
OC(CNCC1CCCO1)Cn1c2ccc(Br)cc2c2cc(Br)ccc21 (centres undefined) -10.5%
Cc1nc2nc(C)c(CCC(=O)N3CCN(c4ccccc4)CC3)c(C)n2n1 -9.01%

inhibition, active:
CCOC(=O)c1cc2cc3ccccc3cc2oc1=O 65.9%
